Screening results from PubChem.
In the library only some 9.2% were active in any assay of this set; here they are far more common.
Rab9 prom act: qHTS Assay for Rab9 Promoter Activators; Huh7 Rab9 promoter-luciferase reporter, luminescence, 24 h; Potency, µM (doses to about 9.22 µM), for the others: top-dose activation, negative = inhibition, hits mostly activators; hit rate 2.8% among 320,000; AID 485297, 2010; also: % of control where 0% means no effect; nearly all actives have a fitted effect of over 60% in size
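Stable Rab9-luc Huh7, 1500 cells/well, 2 h settle; cmpd in DMSO, 24 h, 37 °C/5% CO2; luciferase reagent 10 min RT; luminescence.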
ELG1 genotoxic: qHTS screen for small molecules that induce genotoxicity in human embryonic kidney (HEK293T) cells expressing luciferase-tagged ELG1 | HEK293T ELG1-luciferase reporter, luminescence, 16 h | Potency, µM (highest dose often 46 µM), without a hit: at the highest dose activity change, positive = activation, most hits filed as activators | hit rate 1.3% among 330,000 | AID 504466, 2011; also: % of control where 0% means no effect; nearly all actives have a fitted effect of over 60% in size
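Genotoxicity was scored as increased ELG1-luciferase reporter signal, measured by ONE-Glo luminescence (30 min, room temperature). Compound or vehicle exposure of the HEK293T reporter cells lasted 16 hr at 37°C.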
SMN2 splice up: qHTS Assay for Enhancers of SMN2 Splice Variant Expression | HEK293 SMN2-luciferase splicing reporter, luminescence, 30-36 h | Potency, µM (series often up to 46.1 µM), for the others: top-dose activity change, positive = activation, most hits filed as activators | hit rate 2.8% among 210,000; also: % of control where 0% means no effect; nearly all actives have a fitted effect of over 55% in size
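qHTS luciferase splicing reporter: luminescence rises when SMN2 exon 7 is included in transfected HEK293 cells. Compound exposure lasted 30-36 h at 37C, with 4.5 mM final sodium butyrate as control, followed by a ONE-Glo read.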
ELG1 DNA repair: qHTS screen for small molecules that inhibit ELG1-dependent DNA repair in human embryonic kidney (HEK293T) cells expressing luciferase-tagged ELG1 | HEK293T ELG1-luciferase reporter, luminescence, 16 h; DNA damage induced by 5-fluorouridine | Potency, µM (series often up to 46.1 µM), without a hit: at the top dose activity change, negative = inhibition, most hits filed as inhibitors | hit rate 2.3% among 330,000; also: % is scaled to controls: 0 for no effect and ±100 for the full control effect; nearly all actives have a fitted effect of over 55% in size
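Overnight (16 hr) co-exposure of 2,000 cells/well to 5-fluorouridine and compound at 37 °C preceded detection. Luciferase was quantified via ONE-Glo luminescence; loss of signal denotes inhibition.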
FLuc modulator: qHTS profiling assay for firefly luciferase inhibitor/activator using purifed enzyme and Km concentrations of substrates (counterscreen for miR-21 project). purified FLuc, Km substrates, luminescence inhibition. Luciferin 4-monooxygenase (Photinus pyralis), P08659. AID 588342, 2011. hit rate 6.9% among 360,000. Potency, µM (doses to about 57.5 µM), without a hit: top-dose activity change, negative = inhibition, hits mostly inhibitors;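 also: plate controls were vehicle for no effect and reference inhibitor for full effect; nearly all actives have a fitted effect of over 55% in size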
Target sequence (P08659 whole entry, looked up): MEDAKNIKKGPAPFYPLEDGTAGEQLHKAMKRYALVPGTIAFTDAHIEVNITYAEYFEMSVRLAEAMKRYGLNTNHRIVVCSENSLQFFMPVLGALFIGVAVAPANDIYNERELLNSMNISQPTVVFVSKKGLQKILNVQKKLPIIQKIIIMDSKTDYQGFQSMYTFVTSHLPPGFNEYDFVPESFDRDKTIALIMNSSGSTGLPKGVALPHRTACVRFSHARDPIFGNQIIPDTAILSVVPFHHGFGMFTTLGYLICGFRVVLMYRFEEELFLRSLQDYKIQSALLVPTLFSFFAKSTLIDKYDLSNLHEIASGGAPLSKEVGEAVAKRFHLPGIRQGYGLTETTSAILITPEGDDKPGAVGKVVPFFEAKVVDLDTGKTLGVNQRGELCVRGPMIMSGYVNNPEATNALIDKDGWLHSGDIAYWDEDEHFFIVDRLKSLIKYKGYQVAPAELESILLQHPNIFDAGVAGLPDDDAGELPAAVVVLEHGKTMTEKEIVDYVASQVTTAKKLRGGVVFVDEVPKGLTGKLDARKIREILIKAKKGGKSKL
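Purified P. pyralis luciferase, 10 nM final, with Km-level 10 uM D-luciferin and 10 uM ATP in 50 mM Tris acetate pH 7.5, 10 mM Mg acetate, 0.01% Tween-20, 0.05% BSA; 6-point qHTS titration about 60 µM downward; luminescence read.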
NPC1 prom act: qHTS Assay for NPC1 Promoter Activators. Huh7 NPC1 promoter luciferase reporter, 24 h. Potency, µM (titrated, usually from 9.22 µM), without a hit: at the top dose activation, most hits filed as activators. hit rate 2.4% among 320,000. AID 485313, 2010; also: % of control where 0% means no effect; nearly all actives have a fitted effect of over 60% in size
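Luciferase expression driven by the NPC1 promoter was measured in stably transfected Huh7 cells after a 24 h compound incubation, using a luciferase reagent and a luminescence read.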
Numbers without * were called inactive; u = inconclusive; x = no result given; [ ] = another dose, or the depositor's remark. Calls follow the shape of the dose curve; as a rule, active = well fitted curve in the direction sought with a large enough effect; inconclusive = small, poorly fitted or top-dose-only effect, or another doubt; inactive = no such curve, though single readings can be large; an effect the other way counts as inactive or inconclusive. Potency is read from the fitted curve at half-maximal effect.

SMILES	Rab9 prom act	ELG1 genotoxic	SMN2 splice up	ELG1 DNA repair	FLuc modulator	NPC1 prom act
CC(=O)N=c1c(C#N)cc2c(=O)n3cccc(C)c3nc2n1CCCOC(C)C	-2%	-4%	x	7.3µM*	1%	-3%
COc1ccc2c(c1OC)OCC(c1ccc(OC)c(OC)c1OC)C2 (configuration not stated)	x	x	1%	x	x	x
NC(=O)COc1ccc2cc(-c3ccccc3)c(=O)oc2c1	14%	u	x	u	u	29%
O=C(CS(=O)(=O)c1c[nH]c2ccccc12)N1CCc2ccccc21	15%	2%	x	0%	-16%	2%
Cc1cnc2c(c1)C(=O)c1ccccc1-2	-1%	4%	x	25%	-19%	-3%
O=C(Nc1cccc(Cl)c1)Nc1c[nH]c(=O)[nH]c1=O	12%	3%	x	4%	3%	1%
C/C(=N\OC(=O)c1cccc(C)c1)c1sc(-c2ccccc2)nc1C	2.8µM*	5.8µM*	u	u	-7%	4µM*
CCN1C(=O)c2ccc(C(=O)Nc3ncc(C)s3)cc2C1=O	u	u	13%	u	1.7µM*	18%
Cc1ccccc1NC(=O)c1cc2ccccc2o1	u	7.3µM*	x	u	8.5µM*	4µM*
Cc1c(Cl)cccc1NC(=O)C(C)n1nnc2sc3c(c2c1=O)CCCC3 (configuration not stated)	x	x	9%	x	-2%	x
CC(CN1CCOCC1)OC(=O)c1ccc2c(c1)OCCO2 (configuration not stated)	2.2µM*	u	26%	u	27µM*	u
O=C(NC(=S)NNC(=O)c1ccccc1O)c1ccccc1	10%	7%	x	-25%	24µM*	-2%
COC(=O)c1ccc(NC(=O)c2c(-c3ccccc3)c(-c3ccccc3)nn(C)c2=O)cc1	x	x	2%	x	-11%	x
CCNC(=O)COc1ccc(OCc2ccccc2)cc1	18%	8%	10%	u	u	10%
O=c1c2ccccc2sn1-c1nccs1	-1%	-3%	6%	1%	8.5µM*	1%
Cc1cc(-c2csc(NC(=O)c3ccc(S(=O)(=O)N(C)C)cc3)n2)c(C)n1-c1ccccc1	-25%	-6%	-58%	9.2µM*	u	-21%
CC(C)N(Cc1nc(-c2ccc(Cl)cc2)no1)C(=O)c1ccco1	x	x	-26%	x	-6%	x
CCn1c(=O)cc(OCC(=O)NCCCN2CCCC2=O)c2ccccc21	-11%	u	x	u	-2%	-4%
O=C(c1cc2cc3ccc(Cl)cc3nc2o1)N1CCCCCC1	3.5µM*	u	x	u	2.7µM*	2.5µM*
Cc1cccc(N2CCN(CC(=O)N(C3CCCC3)C3CCS(=O)(=O)C3)CC2)c1C (configuration not stated)	0%	-3%	x	-5%	x	-2%
Cc1c(C)n(Cc2ccccc2)c2ncnc(NCCO)c12	0%	1%	x	-2%	-1%	2%
Cc1nc(N2CCCCC2)c2c(C)c(C(=O)Nc3ccc4c(c3)OCCO4)sc2n1	2%	-7%	x	10µM*	u	-9%
O=C(Nc1ccc2c(c1)OCO2)c1ccncc1	23%	9%	2%	u	-19%	14%
O=C(NC(=O)c1ccccc1O)c1ccc(C(F)(F)F)cc1	u	5%	x	u	3µM*	u
COc1ccccc1Nc1nc2ccccc2n1C	2.8µM*	u	11µM*	u	15µM*	u
SMILES	Rab9 prom act	ELG1 genotoxic	SMN2 splice up	ELG1 DNA repair	FLuc modulator	NPC1 prom act
COc1ccc(OCC(=O)Nc2ccc3c(c2)nc2n3CCSC2)cc1	-5%	0%	-16%	-16%	u	4%
CC1(C)Cc2nc3sc4c(SCC(=O)NCc5ccccc5)ncnc4c3cc2CO1	23%	4.1µM*	u	u	2.7µM*	26%
O=C(Nc1ccccc1F)c1ccc(CSc2ccccc2)o1	17%	u	19%	u	17µM*	15%
CCn1nc(NC(=O)C(C)C)c2cc3cccc(C)c3nc21	-2%	-1%	x	13%	0%	-8%
Cc1cc(C)n2c(Nc3ccc(C(C)C)cc3)c(-c3ccsc3)nc2n1	x	x	1%	x	11µM*	x
O=C(NCCc1ccc2c(c1)OCCO2)c1ccccn1	2µM*	u	x	u	12µM*	2.2µM*
COc1ccc(-c2nn(-c3ccccc3)cc2/C=N/NC(=O)c2ccc(Br)o2)cc1	1%	-17%	-22%	u	u	-4%
COc1cc(OC)cc(C(=O)Nc2cc(-c3nc4ccccc4s3)ccc2OC)c1	x	x	2%	x	u	x
Cc1ccc2nc(N/N=C/c3ccccc3C#N)nc(-c3ccccc3)c2c1	7%	-6%	-8%	21µM*	11µM*	1%
COc1cc(/C=C2/C(=O)N(c3ccc(C)c(C)c3)N=C2C)cc([N+](=O)[O-])c1O	3%	0%	x	-13%	17µM*	-6%
Cc1[nH]n(C(N)=S)c(=O)c1N=Nc1ccc(S(=O)(=O)N2CCCCCC2)cc1	3%	4%	-20%	0%	5.4µM*	7%
CCOC(=O)c1c(C)[nH]c(C(=O)N2CCN(C(=O)OCC)CC2)c1C	7%	2%	x	0%	-1%	-5%
C=CCn1cccc(C(=O)Nc2cc(OC)c(OC)c(OC)c2)c1=O	-2%	4%	10%	-3%	-7%	-3%
